MCF10A rereplic – induces DNA re-replication in MCF 10a normal breast cells; MCF 10A DNA re-replication, Hoechst nuclear intensity, 48 h; hit rate 2.9% among 350,000; AID 624296; Potency, µM (doses to about 46.1 µM), inactives show at the top dose activity, positive = re-replication, actives largely listed as activators; further: % of control where 0% means no effect; nearly all actives have a fitted effect of over 50% in size
HT1080 IDH1KD tx – toxicity to HT-1080 IDH1 knockdown cells (counter line). Potency, µM (doses to about 46.1 µM), without a hit: at the highest dose activity, negative = toxicity, actives largely listed as cytotoxic. AID 686971. hit rate 2% among 360,000. HT-1080 IDH1 knockdown viability, ATP luminescence, 48 h;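 further: 0% = DMSO wells and -100% = cell-free medium wells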
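Viability of IDH1-knockdown HT-1080 fibrosarcoma cells was assessed by CellTiter-Glo after 48 h at 37 °C with titrated compound; concentration-effect curves were classified by fit quality and response size.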
KB-3-1 tox – kills parental KB-3-1 adenocarcinoma cells | Potency, µM (titrated, usually from 46.1 µM), actives largely listed as cytotoxic | hit rate 1.4% among 400,000 | KB-3-1 viability, CellTiter-Glo ATP luminescence, 72 h; further: on the % scale 0 is the no-effect control and ±100 the full control effect; nearly all actives have a fitted effect of over 60% in size
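Parental KB-3-1 viability, qHTS format: 72 h compound exposure, 37 °C; CellTiter-Glo; media-only wells and DMSO plates as controls; concentration-effect fits on corrected data.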
SW480 rereplic – induces DNA re-replication in SW480 colon adenocarcinoma cells; hit rate 1.8% among 340,000; SW480 DNA re-replication, Hoechst DNA content imaging, 48 h; Potency, µM (top dose mostly 46.1 µM), for inactives: top-dose re-replication activation, hits mostly activators; further: % of control where 0% means no effect; nearly all actives have a fitted effect of over 55% in size
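Quantitative HTS format with DMSO vehicle controls; 48 hr drug incubation at 37 C, then 40 min Hoechst staining and scanning imager measurement at 405 nm excitation.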
KB-V1 cytotox – KB-V1 MDR subline cytotoxicity. KB-V1 MDR cells viability, CellTiter-Glo, 72 h. Potency, µM (top dose mostly 46.1 µM), hits mostly cytotoxic. hit rate 3.4% among 400,000. AID 1347076; further: on the % scale 0 is the no-effect control and ±100 the full control effect; nearly all actives have a fitted effect of over 60% in size
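Following 72 h at 37 degrees C with compound, KB-V1 cell viability was read by CellTiter-Glo luminescence, medium being phenol-red-free DMEM plus 10% FBS; concentration-response parameters came from normalized, curve-fitted qHTS data.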
HT1080NT lethal – kills 2HG-producing HT-1080-NT fibrosarcoma cells. HT-1080-NT fibrosarcoma viability, CellTiter-Glo ATP luminescence, 48 h. hit rate 1.6% among 360,000. AID 686970. Potency, µM (titrated, usually from 46.1 µM), without a hit: at the top dose activity, negative = less viability, usual class: cytotoxic;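 further: NT is the 2HG producing partner of a matched IDH1 knockdown line; 0% = DMSO-treated cells and -100% = media-only wells without cells; nearly all actives have a fitted effect of over 55% in size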
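750 cells/well, RPMI + 5% FBS; 2 h settle, compound pin-transfer, 48 h at 37 degrees C. CellTiter-Glo 10 min RT, luminescence. Normalized to DMSO and media-only wells.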
* hit, by the source's call; i = inactive; ? = inconclusive; · = not tested or not shown; [ ] = remark or other dose. This is a sample that favours compounds with a hit; in the whole collection about 7.9% have one here. The call rests on the fitted dose curve; in most records, active means well fitted curve in the direction sought with a large enough effect; inconclusive means small, poorly fitted or top-dose-only effect, or another doubt; inactive means no such curve, though single readings can be large; an effect the other way counts as inactive or inconclusive. Potency means the concentration at half of the fitted maximal effect.

SMILES | MCF10A rereplic | HT1080 IDH1KD tx | KB-3-1 tox | SW480 rereplic | KB-V1 cytotox | HT1080NT lethal
CCC(=NNC(=O)c1ccc2c(c1)nc(C)n2CC)c1cc(F)ccc1O | 10% | ? | ? | ? | 2.3µM* | -6%
CCC(=O)N(CCC(c1ccco1)C(C)C)Cc1ccccc1 (centres undefined) | 15% | -23% | i | -3%[9.22 µM] | i | -17%
O=C(O)C1CC(O)CN1S(=O)(=O)c1ccc2ccccc2c1 (centres undefined) | 0% | -1% | i | -6% | i | 5%
CCCC(=O)NC(=S)Nc1cccc(Cl)c1N1CCCCC1 | ? | 10µM* | ? | 15% | 18µM* | 5µM*
COCCCNC(=S)N/N=C/c1ccc(OC)c(Br)c1 | 29% | -2% | i | 3.3µM* | i | -7%
CCN(CC)CCNC(=O)c1ccc(NC(=O)c2ccc(Cl)c(S(=O)(=O)N3CCCCCC3)c2)cc1 | ? | 21µM* | ? | ? | i | ?
COc1ccc(OC)c(C(=O)COC(=O)c2cccnc2Cl)c1 | 9% | 20% | i | -6% | i | 11%
COc1cc2c(cc1OC)C(c1ccccc1C)CC(=O)N2 (centres undefined) | -3% | 20% | i | -2% | i | 5%
COCC(=O)Nc1ccccc1-c1ccccc1 | 3% | -2% | i | -4% | i | -4%
Cc1cccc2cc(CN(Cc3cccs3)S(=O)(=O)c3ccc4c(c3)OCCO4)c(=O)[nH]c12 | 18% | -19% | ? | 15% | 5.2µM* | -2%
Cc1ccc(Nc2ncnc3sc(C)c(C)c23)cc1 | -3% | -23% | i | -1% | ? | ?
Cn1c(C(O)c2ccc(Br)cc2)nc(Cl)c1Cl (centres undefined) | 1% | -20% | i | 0% | i | -23%
COc1ccc(OC)c(-n2nnnc2SCC(=O)Nc2ccccc2OC)c1 | -3% | -18% | i | 29% | i | -8%
O=C(NCCN1CCN(c2ccccc2)CC1)c1ccc2c(c1)[nH]c(=S)n1c3ccccc3nc21 | ? | -17% | i | -4% | ? | -15%
O=C1/C(=C\c2cc(Br)cc(Br)c2O)SC(=S)N1Cc1ccccc1 | 9.2µM* | -16% | ? | 8% | i | -30%
Cc1cc(C)n(-c2nc(NCC3CCCO3)c3c4c(sc3n2)COC(C)(C)C4)n1 (centres undefined) | ? | -8% | 16µM* | 17% | ? | 0%
COc1ccc(NC(=O)C2Cc3c(-c4cccc(NC(C)=O)c4)ccnc3O2)cc1 (centres undefined) | · | ? | 4.1µM* | · | ? | ?
O=C(CCN1C(=O)/C(=C/c2ccc(Cl)cc2)SC1=S)Nc1ccc(C(=O)O)cc1 | -3% | 0% | i | -4% | i | 4%
OCC1OC(n2cnc3c(/C=C(\O)c4ccccc4)ncnc32)C(O)C1O (centres undefined) | 5.8µM* | 15µM* | ? | ? | ? | ?
Cc1cc(C)n(-c2nc3ccccc3c(=O)n2OCC(=O)OCc2ccccc2)n1 | 8% | ? | 23µM* | ? | i | ?
CC(C)CC(c1nnnn1CC1CCCO1)N1CCN(c2cccc(Cl)c2)CC1 (centres undefined) | ? | 0% | ? | ? | i | 2%
O=C(COC(=O)CC1CC2CCC1C2)NCc1ccc(Cl)cc1 (centres undefined) | -5% | 4% | i | -3% | i | 7%
CCC(C(=O)N1CCN(c2ccccc2OC)CC1)c1ccccc1 (centres undefined) | ? | ? | ? | -703% | 21µM* | -28%
